The results in this text go back to PubChem BioAssay.

In assay [1] the test system is Wnt5a (protein binding on small-molecule microarray). The experiment in a line: small molecules binding Wnt5a protein – biophysical, small-molecule microarray, 635/667 nm fluorescence, primary screen (AID 1142).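 Note: fluorescence read at 667 nm with signal to noise per printed feature.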 Particulars: 635 nm fluorescence, higher = more signal.
Assay [2] can be described thus: ATP-based viability of Huh7 replicon cells – cell-based, CellTiter-Glo luminescence, basal, 48 h, cytotoxicity control for HCV replication inhibitor project, primary screen (AID 1143).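 Note: Huh7 hepatoma cells carrying a hepatitis C replication reporter with no stimulus; test concentration not given here.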 The note with it: higher = more signal, called active from +8 up or from −8 down.
Assay [3] can be described thus: Pseudomonas biofilm growth suppression – PAO1 strain, BacTiter-Glo luminescence, LB-PBS, primary screen (AID 1144). The note with it: P. aeruginosa PAO1 biofilm, 12 h, higher = more signal.
Assay [4] is described as follows: basal CRE-LacZ reporter activity in PC12 – cell-based, unstimulated, primary screen (AID 1145). Particulars: no forskolin, luminescence, 4.5 h, higher = more signal, called active from +8 up or from −8 down.
A short description of assay [5]: forskolin-driven CRE-LacZ activity in PC12 – cell-based, CRE-LacZ reporter, forskolin-stimulated, primary screen (AID 1146).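 Note: PC12 cells with 6xCRE LacZ reporter stimulated by forskolin 10 µM; beta-galactosidase reporter signal reflecting CREB driven transcription.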 The note with it: luminescence, 4.5 h, higher = more signal, called active from +8 up or from −8 down.
Assay [6] deals with Streptavidin (Streptomyces avidinii) (UniProt P22629). Nature of the assay: compounds binding control protein streptavidin – biophysical, small-molecule microarray, 635/667 nm fluorescence, artefact control for SMM compound annotation, primary screen (AID 1147).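 Note: signal reflects streptavidin binding to arrayed compounds as a control protein.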 Particulars: higher = more signal.
Sequence of Streptavidin (Streptomyces avidinii) (P22629 whole entry, looked up): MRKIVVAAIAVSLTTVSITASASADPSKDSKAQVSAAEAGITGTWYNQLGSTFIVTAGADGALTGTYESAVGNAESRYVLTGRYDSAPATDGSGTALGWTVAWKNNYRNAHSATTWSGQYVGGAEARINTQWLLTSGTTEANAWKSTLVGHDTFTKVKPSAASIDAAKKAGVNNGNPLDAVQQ
The nature of assay [7]: probe aInhba binding on compound microarray – biochemical, small-molecule microarray, 635/667 nm fluorescence, primary screen (AID 1148).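 Note: score merges 667nm spot fluorescence with signal-to-noise for antibody binding to printed compounds.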 Particulars: higher = more signal.
The target in assay [8] is Torsin-1A (Homo sapiens) (UniProt O14656). The experiment in a line: TOR1A wild-type binding on microarray – cell lysate, small-molecule microarray, lysate, 635/667 nm, primary screen (AID 1149). Particulars: COS7 hTOR1A-WT lysate, 635 nm fluorescence, higher = more signal.
Sequence of Torsin-1A (Homo sapiens) (O14656 whole entry, looked up): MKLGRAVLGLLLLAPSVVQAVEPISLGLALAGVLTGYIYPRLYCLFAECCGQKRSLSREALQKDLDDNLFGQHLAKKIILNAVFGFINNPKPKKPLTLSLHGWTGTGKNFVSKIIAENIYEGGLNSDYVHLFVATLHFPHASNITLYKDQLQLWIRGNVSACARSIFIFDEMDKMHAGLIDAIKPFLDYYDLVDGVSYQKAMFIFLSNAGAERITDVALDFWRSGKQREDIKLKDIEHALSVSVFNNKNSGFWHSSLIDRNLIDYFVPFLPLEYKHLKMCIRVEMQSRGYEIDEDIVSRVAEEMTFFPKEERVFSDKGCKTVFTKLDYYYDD
Assay [9] shares this target. The experiment in a line: torsin A mutant lysate binding on microarrays – cell lysate, small-molecule microarray, COS7 lysate, 635/667 nm fluorescence, primary screen (AID 1150).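 Note: score pools 667 nm emission and signal to noise measuring lysate protein binding.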 The note with it: COS7 hTOR1A mutant lysate, 635 nm fluorescence, higher = more signal.
The subject of assay [10] is Sonic hedgehog protein (Shh). Nature of the assay: Sonic hedgehog microarray binding compounds – biochemical, small-molecule microarray, 635/667 nm fluorescence, primary screen (AID 1151).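 Note: Shh protein binding to compounds spotted on small-molecule microarray slides; score combines spot fluorescence intensity with signal-to-noise across triplicate slides.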 The note with it: 635 nm fluorescence, higher = more signal.
Assay [11] can be described thus: optical density shifts of acrAB sulA E. coli – strain DRC41, OD650, 48 h, E. coli filamentation inducer project, primary screen (AID 1152).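 Note: E. coli MC1000 strain DRC41 lacking acrAB efflux pump and sulA.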 Particulars: higher = more signal, called active from +8 up or from −8 down.
A short description of assay [12]: probe aLefty1 binding on compound microarray – biochemical, small-molecule microarray, 635/667 nm fluorescence, primary screen (AID 1153).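 Note: score merges spot fluorescence with signal-to-noise ratio from the scanned slide images.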 The note with it: higher = more signal.
The nature of assay [13]: plasmodial surface anion channel blockers, osmotic lysis – cell-based, P. falciparum Indochina, OD700, 1 h, primary screen (AID 1154). Particulars: P. falciparum Indochina infected RBC osmotic lysis, higher = more signal, called active from +8 up or from −8 down.
A short description of assay [14]: plasmodial surface anion channel blockers, osmotic lysis – cell-based, P. falciparum Indochina, OD700, 2 h, primary screen (AID 1155).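 Note: lysis reports solute entry through the parasite surface anion channel PSAC.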 Particulars: P. falciparum Indochina infected erythrocytes, higher = more signal, called active from +8 up or from −8 down.
The nature of assay [15]: changes in parasitized red cell lysis, either direction – P. falciparum Indochina, OD700, 3 h, PSAC antagonist project, primary screen (AID 1156). The note with it: P. falciparum-infected erythrocytes, osmotic lysis, higher = more signal, called active from +8 up or from −8 down.
Assay [16] can be described thus: plasmodial surface anion channel blockers, osmotic lysis – cell-based, P. falciparum Indochina, OD700, 18 h, primary screen (AID 1157). The note with it: P. falciparum Indochina infected erythrocytes, osmotic lysis OD700, 18 h; higher = more signal, called active from +8 up or from −8 down.
Assay [17] is described as follows: S6 kinase pathway phospho-S6 level changes – cell-based, A549, cytoblot, luminescence, serum-stimulated, primary screen (AID 1158).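 Note: serum-stimulated A549 lung adenocarcinoma cells; signal is phosphorylated S6 detected by cytoblot immunostaining with HRP secondary.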 Particulars: 5 h, higher = more signal.
The target in assay [18] is NADPH oxidase 2 (Homo sapiens) (UniProt P04839). The experiment in a line: compounds shifting NOX2 Amplex Red fluorescence – cell-based, HEK293-NOX2, PMA-stimulated, NOX inhibitor project, primary screen (AID 1159). Note: test concentration not given here. Particulars: 45 min, higher = more signal, called active from +8 up or from −8 down.
Sequence of NADPH oxidase 2 (Homo sapiens) (P04839 whole entry, looked up): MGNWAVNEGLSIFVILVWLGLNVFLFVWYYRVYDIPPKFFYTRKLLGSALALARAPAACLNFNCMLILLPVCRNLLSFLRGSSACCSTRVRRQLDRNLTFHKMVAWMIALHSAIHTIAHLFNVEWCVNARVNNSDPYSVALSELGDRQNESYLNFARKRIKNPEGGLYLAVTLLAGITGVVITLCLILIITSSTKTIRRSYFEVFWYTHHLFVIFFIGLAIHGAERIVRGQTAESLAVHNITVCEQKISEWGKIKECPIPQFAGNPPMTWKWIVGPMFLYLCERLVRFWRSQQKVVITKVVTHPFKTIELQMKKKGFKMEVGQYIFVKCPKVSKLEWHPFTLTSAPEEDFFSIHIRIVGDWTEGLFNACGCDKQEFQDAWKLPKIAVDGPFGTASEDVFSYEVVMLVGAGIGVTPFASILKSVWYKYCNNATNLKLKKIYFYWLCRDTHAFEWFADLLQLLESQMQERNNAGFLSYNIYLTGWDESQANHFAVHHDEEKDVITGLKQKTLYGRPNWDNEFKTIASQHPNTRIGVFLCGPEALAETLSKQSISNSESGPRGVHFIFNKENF
Assay [19] concerns the target NADPH oxidase 4 (Homo sapiens) (UniProt Q9NPH5). Nature of the assay: compounds shifting NOX4 Amplex Red fluorescence – cell-based, HEK293-NOX4, tetracycline-induced, NOX inhibitor project, primary screen (AID 1160). The note with it: HEK293-NOX4, Amplex Red H2O2 fluorescence, 45 min; higher = more signal, called active from +8 up or from −8 down.
The target of assay [20] is NADPH oxidase 5 (Homo sapiens) (UniProt Q96PH1). Nature of the assay: compounds shifting NOX5 Amplex Red fluorescence – cell-based, HEK293-NOX5, NOX inhibitor project, primary screen (AID 1161). The note with it: HEK293-NOX5, ionomycin, 45 min, higher = more signal.
Sequence of NADPH oxidase 5 (Homo sapiens) (Q96PH1 whole entry, looked up): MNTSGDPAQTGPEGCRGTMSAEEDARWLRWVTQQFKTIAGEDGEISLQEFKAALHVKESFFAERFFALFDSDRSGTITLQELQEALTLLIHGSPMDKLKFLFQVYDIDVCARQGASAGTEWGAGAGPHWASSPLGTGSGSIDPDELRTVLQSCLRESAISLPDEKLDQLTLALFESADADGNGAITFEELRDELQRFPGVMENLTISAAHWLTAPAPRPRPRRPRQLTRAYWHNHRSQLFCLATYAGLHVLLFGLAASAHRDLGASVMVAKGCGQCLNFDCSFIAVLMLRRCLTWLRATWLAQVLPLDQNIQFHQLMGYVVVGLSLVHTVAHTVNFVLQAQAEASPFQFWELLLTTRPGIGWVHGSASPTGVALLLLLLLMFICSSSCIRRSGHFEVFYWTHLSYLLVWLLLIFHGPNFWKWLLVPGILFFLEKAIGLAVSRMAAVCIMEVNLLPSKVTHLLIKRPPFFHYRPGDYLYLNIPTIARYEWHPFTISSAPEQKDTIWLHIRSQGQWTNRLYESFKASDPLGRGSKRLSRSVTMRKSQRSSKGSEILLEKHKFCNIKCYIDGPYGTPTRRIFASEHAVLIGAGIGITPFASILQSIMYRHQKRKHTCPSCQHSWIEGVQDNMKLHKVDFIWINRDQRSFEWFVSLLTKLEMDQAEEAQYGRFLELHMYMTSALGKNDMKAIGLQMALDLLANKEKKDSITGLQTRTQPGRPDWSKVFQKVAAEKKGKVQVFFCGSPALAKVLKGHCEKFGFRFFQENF

The source made the active and inactive calls. Unless noted, the rule behind the calls is not given here.

Sequence of NADPH oxidase 4 (Homo sapiens) (Q9NPH5 whole entry, looked up): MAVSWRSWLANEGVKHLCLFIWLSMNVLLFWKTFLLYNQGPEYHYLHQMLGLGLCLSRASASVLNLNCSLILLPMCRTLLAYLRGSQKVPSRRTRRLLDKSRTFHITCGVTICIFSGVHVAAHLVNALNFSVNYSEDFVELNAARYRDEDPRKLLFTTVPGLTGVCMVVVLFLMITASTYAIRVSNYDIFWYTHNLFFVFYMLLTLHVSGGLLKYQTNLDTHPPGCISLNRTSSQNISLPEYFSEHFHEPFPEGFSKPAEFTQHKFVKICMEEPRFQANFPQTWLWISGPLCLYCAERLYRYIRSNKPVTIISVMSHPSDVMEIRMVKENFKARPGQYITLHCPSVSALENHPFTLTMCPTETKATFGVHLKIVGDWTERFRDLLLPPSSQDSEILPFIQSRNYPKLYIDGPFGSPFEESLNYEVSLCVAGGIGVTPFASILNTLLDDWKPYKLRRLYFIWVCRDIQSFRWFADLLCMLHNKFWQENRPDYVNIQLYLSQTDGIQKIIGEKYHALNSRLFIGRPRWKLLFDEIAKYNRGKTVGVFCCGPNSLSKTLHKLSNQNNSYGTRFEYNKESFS

In the case of `CC(CCN1CCCCc2nc(C)c(C)cc21)=NO[C@@H](C)c1cc(-c2c(C)cc(C)cc2C)no1`, the composite z-score is -0.525 in [1]; -1.23 in assay [6]; -0.211 in assay [7]; -1.18 with Torsin-1A (Homo sapiens) [8]; -0.956 in the assay with Torsin-1A (Homo sapiens) [9]; -0.235 in [10]. Moreover, the composite z-score in assay [12] is -0.196. In addition, the z-score in [2] is -3.04 (inactive); in [3], -0.425 (inactive); in assay [4], 1.9 (inactive); in assay [5] it was 1.02 (inactive); in assay [11] it was 0.393 (inactive); in assay [13] it was 3 (inactive). The z-score is 0.49 (inactive) in [14]; 1.54 (inactive) in assay [15]; 0.588 (inactive) in [16]; 0.13 in assay [17]; -1.79 (inactive) in assay [18]; -0.125 (inactive) in assay [19]. The z-score in [20] is -2.5.
`COC(=O)[C@H](C)NC(=O)CCC1CC(OC(=O)NCCc2ccc(F)cc2)CC2(CCCC(COC(=O)NCCOc3ccccc3)O2)O1` (stereo not given in full): the composite z-score in assay [1] was 0.399; in [6] it was 0.56; in assay [7], -0.0059; with Torsin-1A (Homo sapiens) [8], 0.37; in the assay with Torsin-1A (Homo sapiens) [9], 0.379; in assay [10] it was 1.46. Moreover, in assay [12], the composite z-score stood at 0.0169. Besides, the z-score in assay [2] was -0.471 (inactive); in assay [3] it was 0.706 (inactive); in assay [4], -0.0755 (inactive); in [5], -0.501 (inactive); in assay [11], -0.651 (inactive); in assay [13], -1.23 (inactive). The z-score in [14] was -0.257 (inactive); in assay [15] it was 0.189 (inactive); in assay [16], 0.199 (inactive); in assay [17] it was 0.0246; in [18], 0.749 (inactive); in assay [19], 0.622 (inactive). Besides, in [20], the z-score was found to be 0.382.
For the compound `CCN1C(C)=C(C(=O)OC)[C@@H](c2ccccc2)N2C(=O)[C@](O)(C(=O)OC)CC(C(C)=O)=C12`, the composite z-score was 0.24 in assay [1]; -0.466 in assay [6]; -0.0986 in assay [7]; 0.837 with Torsin-1A (Homo sapiens) [8]; 0.153 with Torsin-1A (Homo sapiens) [9]; 0.742 in assay [10]. Moreover, in assay [12], the composite z-score was -0.22. The z-score in assay [2] was 0.0021 (inactive); in assay [3], -0.63 (inactive); in [4], -0.324 (inactive); in assay [5], -0.482 (inactive); in assay [11] it was -0.0844 (inactive); in [13], 0.725 (inactive). For the same compound, the z-score in assay [14] is 0.893 (inactive); in [15], 0.62 (inactive); in assay [16] it was 0.195 (inactive); in [17], 0.825; in [18], 0.188 (inactive); in [19], 0.724 (inactive). Also, in assay [20], the z-score is 0.697.
Take `C=CC[C@@H]1C=C[C@H](Oc2ccc(C)cc2)[C@@H](COC(=O)NCc2cccc3ccccc23)O1`: the composite z-score in assay [1] is 0.243; in assay [6], -0.142; in assay [7], -0.156; with Torsin-1A (Homo sapiens) [8], -0.0815; in the assay with Torsin-1A (Homo sapiens) [9], -0.0604; in assay [10] it was 0.701. For the same compound, the composite z-score in assay [12] is -0.0501. Moreover, the z-score in [2] is -2.06 (inactive); in assay [3] it was -0.607 (inactive); in [4], -0.527 (inactive); in assay [5] it was -0.868 (inactive); in [11], -0.575 (inactive); in [13], 2.39 (inactive). In addition, the z-score was 0.852 (inactive) in assay [14]; -0.508 (inactive) in assay [15]; 0.346 (inactive) in assay [16]; -0.783 in assay [17]; 0.839 (inactive) in assay [18]; -0.187 (inactive) in assay [19]. For the same compound, the z-score in assay [20] was -0.146.
`O=C1[C@H]2[C@H]3[C@H](O)[C@H](O)CC(=NO[C@@H]4O[C@H](CO)[C@@H](O)[C@H](O)[C@H]4O)[C@@H]3CC[C@H]2C(=O)N1c1cccc(Oc2ccccc2)c1`: the composite z-score in assay [1] was 0.0469; in assay [6], 0.532; in [7], -0.0504; in the assay with Torsin-1A (Homo sapiens) [8], 0.787; in the assay with Torsin-1A (Homo sapiens) [9], 0.0995; in assay [10], 0.828. In assay [12], this compound registered a composite z-score of -0.0967. Further, the z-score in assay [2] is 0.353 (inactive); in assay [3], -0.774 (inactive); in [4], 0.967 (inactive); in assay [5], 0.314 (inactive); in [11], -0.192 (inactive); in assay [13] it was -0.612 (inactive). Also, the z-score in assay [14] is -0.0313 (inactive); in assay [15], 0.271 (inactive); in assay [16], 0.0606 (inactive); in assay [17], -0.263; in [18], 0.614 (inactive); in [19] it was 1.02 (inactive). Moreover, the z-score in assay [20] stood at 0.544.
